Compound activity as filed in PubChem BioAssay.
JMJD2A Tudor inh – blocks the human JMJD2A Tudor domain; Potency, µM (series often up to 114 µM), without a hit: at the highest dose activity change, negative = inhibition, usual class: inhibitors; AID 504339; AlphaScreen JMJD2A-Tudor / H3K4me3 peptide binding; 390,000 tested, 4.4% active; note: % is set by controls: 0 for no effect and ±100 for the full control effect; nearly all actives have a fitted effect of over 50% in size
HP1b chromo inh – blocks HP1-beta chromodomain binding to methylated histone tails; P83916; AlphaScreen HP1-beta / biotin-H3K9me3 peptide binding; Potency, µM (highest dose often 114 µM), for inactives: at the top dose activity change, negative = inhibition, hits mostly inhibitors; 390,000 tested, 0.56% active; AID 540317; note: nearly all actives have a fitted effect of over 70% in size
Target sequence (P83916 whole entry, looked up): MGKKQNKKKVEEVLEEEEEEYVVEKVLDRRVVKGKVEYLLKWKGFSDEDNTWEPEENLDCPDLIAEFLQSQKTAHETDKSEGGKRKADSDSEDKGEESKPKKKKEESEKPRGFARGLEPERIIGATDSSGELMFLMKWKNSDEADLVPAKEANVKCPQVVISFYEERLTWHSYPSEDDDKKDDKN
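HP1-beta protein (50 nM final) preincubated 30 min at room temperature with biotinylated H3(1-18)K9me3 peptide (50 nM) in PBS pH 7.4, 0.01% Tween-20, then compound added for 30 min. AlphaScreen streptavidin donor/nickel chelate acceptor beads (10 ug/mL final), 30 min dark, luminescence read.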
G9a block – blocks human histone lysine methyltransferase G9a; 350,000 tested, 8.8% active; Q96KQ7; Potency, µM (doses to about 102 µM), inactives show at the highest dose activity, negative = inhibition, hits mostly inhibitors; G9a H3K9 monomethylation, AlphaScreen, 2 h; note: % is set by controls: 0 for no effect and ±100 for the full control effect; nearly all actives have a fitted effect of over 75% in size
Target sequence (Q96KQ7 913-1193 limits assumed): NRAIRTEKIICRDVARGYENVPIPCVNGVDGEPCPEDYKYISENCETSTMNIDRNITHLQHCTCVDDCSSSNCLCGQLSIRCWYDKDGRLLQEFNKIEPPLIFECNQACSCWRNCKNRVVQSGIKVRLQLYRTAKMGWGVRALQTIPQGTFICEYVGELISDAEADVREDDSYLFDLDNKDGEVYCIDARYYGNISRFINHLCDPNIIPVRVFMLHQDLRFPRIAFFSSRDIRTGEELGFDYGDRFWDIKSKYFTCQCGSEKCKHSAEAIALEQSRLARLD
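Readings reflect AlphaScreen signal from monomethyl-H3K9 antibody detection. HMT at 20 nM; substrate b-H3K9 500 nM; cofactor SAM 20 uM; 2 h RT reaction; compounds tested as titrations in qHTS with 15 min preincubation.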
BAZ2B block – inhibitors of human BAZ2B bromodomain | Q9UIF8 | Potency, µM (highest dose often 114 µM), for the others: at the highest dose activity change, negative = inhibition, most hits filed as inhibitors | 360,000 tested, 4.4% active | AID 504333 | AlphaScreen BAZ2B-H3K14Ac peptide displacement; note: % is set by controls: 0 for no effect and ±100 for the full control effect; nearly all actives have a fitted effect of over 60% in size
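Multi-concentration screen (max 110 uM) measuring displacement of acetylated histone H3 peptide from BAZ2B by AlphaScreen, using 50 nM protein, 50 nM peptide and 10 ug/mL streptavidin donor plus Ni-chelate acceptor beads.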
L3MBTL1 inh – inhibitors of human L3MBTL1. Q9Y468. AlphaScreen L3MBTL1–H3K9me1 peptide binding. Potency, µM (series often up to 57.1 µM), for inactives: top-dose activity, negative = inhibition, most hits filed as inhibitors. 230,000 tested, 0.66% active. AID 485360; note: % is set by controls: 0 for no effect and ±100 for the full control effect; nearly all actives have a fitted effect of over 60% in size
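Displacement of a biotinylated histone H3(1-15) peptide monomethylated at Lys9 (75 nM) from L3MBTL1 (50 nM) was measured by AlphaScreen after a 30 min room-temperature compound incubation; cefsulodin titration served as intraplate control.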
Starred values were filed as active, the others as inactive; [ ] = remark or other dose. Shown are actives, neighbours in structure and some others; about 11% of the full set was active somewhere. Calls come from the whole dose curve; as a rule, active = well fitted inhibition curve with a large enough effect; inconclusive = small, poorly fitted or top-dose-only effect; inactive = no such curve, though single readings can be large or run the other way. Potency is the fitted concentration of half-maximal effect.

For O=C(N/N=C/c1ccc(N2CCOCC2)o1)c1cccc(F)c1 the results were JMJD2A Tudor inh inconclusive, HP1b chromo inh -3%, G9a block 7.1µM*, BAZ2B block 2% and L3MBTL1 inh 2%.
O=C(O)/C=C/c1ccc(OCc2cccc(F)c2)cc1 was read as JMJD2A Tudor inh 14µM*, HP1b chromo inh -2%, G9a block -29% and BAZ2B block -13%.
Screening Cc1ccc(-c2csc(=Nc3cccnc3)n2CCCN2CCCC2=O)cc1C returned JMJD2A Tudor inh inconclusive, HP1b chromo inh inconclusive, G9a block -21%[59 µM], BAZ2B block inconclusive and L3MBTL1 inh -7%.
`CCN(C(=O)CSc1nc2ccccc2n1CC(=O)NCc1ccc(OC)cc1)c1ccccc1` gave JMJD2A Tudor inh -20%, HP1b chromo inh 15%, G9a block -8%[59 µM] and BAZ2B block -37%.
Cc1ccc(C(C)C)c(OCC(=O)c2c(O)c3ccccc3oc2=O)c1 was read as JMJD2A Tudor inh 45µM* and HP1b chromo inh -1%.
Screening Fc1ccc(CN2CCCCCC2)c(F)c1 returned JMJD2A Tudor inh inconclusive, HP1b chromo inh inconclusive, G9a block -9%[12.7 µM], BAZ2B block inconclusive and L3MBTL1 inh -4%.
Screening CSc1nc(C(=O)N2CCc3c([nH]c4ccccc34)C2c2ccccn2)cs1 (stereo not drawn) returned JMJD2A Tudor inh 50µM*, HP1b chromo inh -19%, G9a block inconclusive, BAZ2B block 32µM* and L3MBTL1 inh -24%.
For Cc1cc(/C=N/O)c(C)n1-c1ccccc1 the results were JMJD2A Tudor inh inconclusive, HP1b chromo inh -2%, G9a block -6%[59 µM], BAZ2B block -34% and L3MBTL1 inh -8%.
`Cc1ccc(S(=O)(=O)/N=C(\Sc2ccccc2)c2ccccc2)cc1` gave JMJD2A Tudor inh 8%, HP1b chromo inh 46%, G9a block 0%[12.7 µM], BAZ2B block 17% and L3MBTL1 inh 14%.
C=C[C@@]1(C)C[C@H](OC(=O)CSC(C)(C)CNC(=O)[C@@H](N)C(C)C)[C@@]2(C)C(C)CC[C@@]3(CCC(=O)[C@@H]32)[C@H](C)[C@H]1O (stereo partly drawn) was read as G9a block 0%[12.7 µM].
CN(C)c1ccc(/C=C/c2ccncc2)cc1 was read as JMJD2A Tudor inh -29%, HP1b chromo inh 32%, G9a block inconclusive, BAZ2B block inconclusive and L3MBTL1 inh 3%[11.4 µM].
Screening CN(C)c1cccc(/C=C(\C#N)c2ccccc2)c1 returned JMJD2A Tudor inh -13%, HP1b chromo inh 21%, G9a block 45µM*, BAZ2B block -36% and L3MBTL1 inh -2%.
COc1cc(C(=O)Nc2cc(C)c(O)c(-c3nc4ccccc4s3)c2)cc(OC)c1OC was read as JMJD2A Tudor inh -10%, HP1b chromo inh 13%, G9a block -1%[59 µM] and BAZ2B block -4%.
For O=c1nc2ccccn2c2ccc(S(=O)(=O)N3CCCCC3)cc12 the results were JMJD2A Tudor inh -13%, HP1b chromo inh -2%, G9a block 45µM* and BAZ2B block 4%.
Screening O=C(C[n+]1cc(Br)cc2ccccc21)c1ccc(Cl)cc1 returned JMJD2A Tudor inh inconclusive, HP1b chromo inh -20%, G9a block 50µM* and BAZ2B block -29%.
For Cc1nnc(NC(=O)C2CCCO2)s1 (stereo not drawn) the results were JMJD2A Tudor inh -19%, HP1b chromo inh -5%, G9a block 8.9µM*, BAZ2B block 1% and L3MBTL1 inh 11%[11.4 µM].
CCOc1ccccc1CNC(=O)C1CCN(c2nnc(-n3c(C)ccc3C)s2)CC1 was read as JMJD2A Tudor inh -21%, HP1b chromo inh 13%, G9a block -14%[59 µM] and BAZ2B block -25%.
`COCCCn1c(=O)c2sccc2n(Cc2ccccc2)c1=O` gave JMJD2A Tudor inh -1%, HP1b chromo inh 29%, BAZ2B block 5% and L3MBTL1 inh 1%.
For CCc1ccc(NC(=O)CSc2nc(-c3ccc(C)cc3)nc3c2Cc2c(CO)cnc(C)c2O3)cc1 the results were JMJD2A Tudor inh -24%, HP1b chromo inh 43%, G9a block 10%[12.7 µM], BAZ2B block 50µM* and L3MBTL1 inh -9%.
For CN(Cc1ccc(Cl)cc1)C(=O)c1ccc2ccccc2n1 the results were JMJD2A Tudor inh 1%, HP1b chromo inh 41%, G9a block -7% and BAZ2B block 4%.
For Cc1ccc(NC(=O)c2cccc(C(F)(F)F)c2)cc1NC(=O)c1[nH]cnc1C(N)=O the results were JMJD2A Tudor inh inconclusive, HP1b chromo inh 31%, G9a block 3%[0.501 µM], BAZ2B block 56µM* and L3MBTL1 inh -10%.
COc1ccc(N2CSC3=C(C#N)C(c4cccc(OC)c4OC)CC(=O)N3C2)cc1 (stereo not drawn) was read as JMJD2A Tudor inh 20µM*, HP1b chromo inh inconclusive, G9a block 2µM* and BAZ2B block inconclusive.
COc1ccc2[nH]c3c(=O)n(Cc4ccc(C(=O)NCC5CCCO5)cc4)c(=S)[nH]c3c2c1 (stereo not drawn) was read as JMJD2A Tudor inh 10µM*, HP1b chromo inh 16%, G9a block 1.3µM*, BAZ2B block inconclusive and L3MBTL1 inh -2%.
For CCc1ccc2c(c1)c(N=NC1=NC(=O)CS1)c(O)n2C the results were JMJD2A Tudor inh -33%, HP1b chromo inh -9%, G9a block 13µM*, BAZ2B block inconclusive and L3MBTL1 inh -5%.
Cc1ccc(CNC(=O)CN(c2cc(C)cc(C)c2)S(=O)(=O)c2c(C)noc2C)cc1 was read as JMJD2A Tudor inh -7%, HP1b chromo inh 53% and G9a block 7%[59 µM].
`Cc1cc(C)c(OCCN(C)Cc2ccccc2)c(Br)c1` gave JMJD2A Tudor inh 0%, HP1b chromo inh 54%, G9a block 20%[59 µM], BAZ2B block 6% and L3MBTL1 inh 10%.
COc1cccc(C2SCC(=O)N2c2ccc(Cl)cc2)c1OC (stereo not drawn) was read as JMJD2A Tudor inh 5%, HP1b chromo inh 45%, G9a block -5%[59 µM], BAZ2B block -7% and L3MBTL1 inh 1%.
Screening CC(=O)c1ccc(-c2ccc(C(=O)NC3CCCCCC3)o2)cc1 returned JMJD2A Tudor inh -5%, HP1b chromo inh 27%, G9a block 50µM*, BAZ2B block -22% and L3MBTL1 inh 0%.
Screening Cc1nnc(N2C(=O)c3oc4ccccc4c(=O)c3C2c2ccc(Cl)cc2)s1 (stereo not drawn) returned JMJD2A Tudor inh inconclusive, HP1b chromo inh -9%, G9a block -28%[59 µM] and BAZ2B block -2%.
CCN(CC)S(=O)(=O)c1cccc(-c2nnc(SCC(=O)NCCC3=CCCCC3)n2N)c1 was read as JMJD2A Tudor inh -11%, HP1b chromo inh 32%, G9a block -19%[59 µM], BAZ2B block -2% and L3MBTL1 inh -2%.
Screening O=C(Nc1ccc(Oc2ccccc2)cc1)C1CCCO1 (stereo not drawn) returned JMJD2A Tudor inh 100µM*, HP1b chromo inh -2%, G9a block -6%[59 µM], BAZ2B block 7% and L3MBTL1 inh -9%.
